Bioassay records deposited in PubChem by several laboratories.
Rows were chosen to be rich in hits. Some 4.9% of all compounds tested hit in one or more screens of this group.
HSF1 inh: HSF1 inhibition; NIH3T3-HGL HSE-luciferase, MG132-induced, luminescence 8 h; active compounds read low; 300,000 compounds, 0.77% hits; activity change, negative = inhibition, % at 7.5 µM (by protocol); AID 2098;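 active means more than half of replicate wells show activity change below -50%, luminescence cut by over half; inconclusive means some wells, but at most half, below -50%; inactive means no replicate well below -50%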;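 further: luciferase reports HSF-1 transcriptional activity via heat shock element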
MPTP inh: permeability transition pore inhibition; inhibition, % at 10 µM; isolated mouse mitochondria, Ca2+ swelling absorbance, 30 min; AID 602449; 360,000 compounds, 1.4% hits;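 active means inhibition of 50% or more, scaled per plate between neutral and stimulator controls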
HSF1 activator: increases HSF-1 driven luciferase reporter signal; NIH3T3-HGL HSF-1 luciferase reporter, MG132, 8 h; 100% = twice DMSO control signal; activation, % at 9 µM; 300,000 compounds, 1.7% hits;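 active means mean replicate activation of at least 50% with a set share of replicates each reaching 50%; inconclusive means only one of those two conditions met; inactive means mean below 50% and too few replicates reaching it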
dFosB act: activators of mouse delta FosB homodimer; purified delta FosB, TAMRA-CDK5 oligo fluorescence polarization; percent of positive-control signal above neutral wells; activation, % at 25 µM; 340,000 compounds, 0.99% hits;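 active means mean activation above about 17%, with every replicate also reaching it, limit read from the data, passing the limit was not always enough; inconclusive means only one of the two conditions met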
Target sequence (P13346 whole entry, looked up): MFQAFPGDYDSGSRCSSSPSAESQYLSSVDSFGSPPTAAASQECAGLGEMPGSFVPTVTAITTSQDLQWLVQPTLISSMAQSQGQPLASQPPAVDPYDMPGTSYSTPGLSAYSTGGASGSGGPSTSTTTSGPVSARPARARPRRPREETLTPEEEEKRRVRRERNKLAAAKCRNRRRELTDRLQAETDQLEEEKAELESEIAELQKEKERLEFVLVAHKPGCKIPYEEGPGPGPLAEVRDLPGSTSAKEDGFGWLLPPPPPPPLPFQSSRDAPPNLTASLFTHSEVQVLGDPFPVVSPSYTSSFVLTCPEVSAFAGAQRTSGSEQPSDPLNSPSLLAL
Platelet DG rel: modulates dense granule release in human platelets. human platelet-rich plasma, SFLLRN dense granule ATP release, luminescence. inhibition, %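 (compounds screened at 7.5 µM in platelet-rich plasma)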. 300,000 compounds, 0.22% hits. AID 1663;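 active means mean replicate score, as percent of positive control, at or above 50; inconclusive means mean below 50 but at least one replicate at or above 50; inactive means mean and every replicate below 50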
HSP90 refold inh: blocks HSP90-mediated luciferase refolding in reticulocyte lysate | Rabbit reticulocyte lysate, luciferase refolding luminescence, 3 h | inhibition, % at 5.6 µM | 290,000 compounds, 0.91% hits;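 active means inhibition above the screen-wide mean plus 3 SD, computed separately per campaign, cut at about 16% in these data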;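 further: inhibitors lower the luminescence because luciferase stays unfolded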
MPTP counter: mitochondrial membrane potential, counter-screen; 5,000 compounds, 78% hits; shares compounds with MPTP inh; isolated mitochondria, Rhodamine 123 fluorescence; inhibition, % at 10 µM; AID 624504; in the data active means inhibition above about 22%
MPTP abs DR: dose response confirmation of mitochondrial permeability transition pore inhibitors. 780 compounds, 58% hits. isolated mitochondria swelling, absorbance. IC50, µM. shares compounds with MPTP inh; in the data active means IC50 below about 20 µM
MPTP cs DR: MPTP inhibitor counter-screen activity, dose response. IC50, µM. isolated mitochondria counterscreen, fluorescence read-out. AID 651564. shares compounds with MPTP inh. 780 compounds, 49% hits; in the data active means IC50 below about 80 µM
Large screens that a line does not name were inactive (follow-up assays come after a bar, where shown).

O=[N+]([O-])c1ccc(Sc2n[nH]c(-c3ccc(Cl)cc3Cl)n2)nc1	MPTP inh 90 | MPTP counter inactive | MPTP abs DR 20 | MPTP cs DR 5.8
O=C(NCc1ccccc1)c1onc(CSc2ccc(F)cc2)c1C(=O)NCc1ccccc1	none (no result: HSP90 refold inh)
CNC(=S)N/N=C/c1cccc(OCc2ccccc2F)c1	MPTP inh 69.6 | MPTP counter 27.6
O=[N+]([O-])c1ccc(N/N=C/c2sc(N3CCOCC3)nc2-c2ccccc2)c(S(=O)(=O)Nc2ccccc2Cl)c1	MPTP inh 91.1 (no result: HSF1 inh, HSF1 activator, Platelet DG rel) | MPTP counter 65.1
CC(C)=CC(=O)Nc1nc2ccc([N+](=O)[O-])cc2s1	none
COc1ccc(CCNCC(O)COc2cccc(Br)c2)cc1OC (configuration not stated)	none
Fc1ccc(-c2nn(-c3ccccc3)cc2CNCc2ccccc2)cc1	MPTP inh 91 | MPTP counter inactive | MPTP abs DR 4.7 | MPTP cs DR 43
CN=c1scc(-c2c[nH]c3ccccc23)n1C	none (no result: HSF1 inh, HSF1 activator, Platelet DG rel)
C/C(=C\c1ccccc1)C(=O)Nc1nc2ccc([N+](=O)[O-])cc2s1	MPTP inh 53 | MPTP counter 66
Cc1ccc(N2CC(NC(=O)C3CC3)CC2=O)cc1 (configuration not stated)	none (no result: HSP90 refold inh)
Cc1cccc(NC(=S)NC2CCCC2)c1	none
Cc1ccc(-c2cc(C(=O)N/N=C/c3ccc([N+](=O)[O-])o3)c3ccccc3n2)o1	none (no result: HSF1 inh, HSF1 activator, Platelet DG rel)
COc1ccc(C(=O)O)cc1S(=O)(=O)NC(C)C	none
O=C1OC(c2ccccc2)(c2cc(Br)ccc2O)c2ccccc21 (configuration not stated)	MPTP inh 75.7 (no result: HSF1 inh, HSF1 activator, Platelet DG rel, HSP90 refold inh) | MPTP counter 97.0
Cc1ccc(SC(c2ccc(C)cc2)C(Cn2cncn2)C(=O)c2ccccc2)cc1 (configuration not stated)	none
CC(=O)Nc1nnc(SCc2ccc(F)cc2)s1	none
CCOC(=O)c1cc2c(C)n(-c3ccc(C)cc3)c(C)c2ccc1=O	MPTP inh 82.2 | MPTP counter 34.7
O=C(OC1CCCCC1=O)c1cc(Cl)ccc1[N+](=O)[O-] (configuration not stated)	none
CCCCNC(=O)c1sc(=S)n2c1[nH]c(=O)c1ccccc12	MPTP inh 96.3 | MPTP counter 79.6
Cc1ccccc1C(=O)NNC(=S)NC(=O)c1ccc(Cl)cc1Cl	MPTP inh 76 | MPTP counter inactive
CCC(Oc1ccccc1)C(=O)Nc1ncc([N+](=O)[O-])s1 (configuration not stated)	MPTP inh 89 | MPTP counter 98
Nc1cc(Cl)ccc1C(=O)OCC(=O)N1CCOCC1	none
COc1ccc(CN(C(=O)CCC(=O)Nc2cc(C)on2)C(C(=O)NC(C)(C)C)c2cccc(OC)c2OC)cc1 (configuration not stated)	none
CCCN(CC1CCCO1)C(=O)c1cc(COc2ccc(F)cc2F)on1 (configuration not stated)	none
O=C(Nc1ccccc1F)Nc1ccc([N+](=O)[O-])cc1Cl	MPTP inh 89.5 | MPTP counter 92.2
